In all, about 16,000 compounds went through this assay and about 5,100 (32%) were called active. Another 25% or so got no clear call; they are omitted. The call rests on the fitted dose curve; in most records, active means well fitted curve in the direction sought with a large enough effect; inconclusive means small, poorly fitted or top-dose-only effect, or effect the other way; inactive means no such curve, though single readings can be large or run the other way. This is one part of the list.
target: Cytochrome P450 3A4 (Homo sapiens) (UniProt P08684); assay: Cytochrome panel assay with activity outcomes; conditions: recombinant CYP, pro-luciferin dealkylation, luminescence, p450-cyp3a4; series mostly up to 57.1 µM; activity, negative = inhibition: at the top concentration
On the % scale 0 is the no-effect control and ±100 the full control effect.

Chain of Cytochrome P450 3A4 (Homo sapiens) (P08684 whole entry, looked up): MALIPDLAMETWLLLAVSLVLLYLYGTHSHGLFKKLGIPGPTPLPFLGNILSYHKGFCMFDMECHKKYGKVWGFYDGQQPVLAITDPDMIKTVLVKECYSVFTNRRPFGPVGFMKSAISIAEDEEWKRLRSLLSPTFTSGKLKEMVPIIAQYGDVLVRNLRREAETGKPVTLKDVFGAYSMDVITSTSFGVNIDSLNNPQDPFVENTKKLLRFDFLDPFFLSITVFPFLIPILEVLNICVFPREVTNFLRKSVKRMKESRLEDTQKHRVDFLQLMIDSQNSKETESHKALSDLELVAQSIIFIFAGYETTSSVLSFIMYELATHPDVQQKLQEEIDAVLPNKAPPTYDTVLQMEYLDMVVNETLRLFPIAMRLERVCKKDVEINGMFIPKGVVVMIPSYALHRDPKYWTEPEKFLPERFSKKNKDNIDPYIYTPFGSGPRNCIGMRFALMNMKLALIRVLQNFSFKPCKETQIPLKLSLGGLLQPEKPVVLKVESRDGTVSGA

AC50, active:
c1ccc(CNc2ncnc3ccc(-c4cccnc4)cc23)cc1 1.26 µM
Cc1cc(Cl)ccc1OCC(=O)NCc1ccncc1 1.41 µM
C=CCNc1nc(-c2ccc(Cl)cc2)cs1 14.1 µM
Cc1c(Cl)c([N+](=O)[O-])nn1Cc1ccc(C(=O)N/N=C\c2cccc(Br)c2)o1 3.98 µM
CC1(C)SC(=S)N(NC(=O)Nc2ccccc2)C1N(O)C(=O)Nc1ccccc1 (configuration not stated) 2.51 µM
CCCNC(=O)OC[C@@H]1O[C@H](CCO/N=C(\C)CCN2CCCc3nc(C)c(C)cc32)C=C[C@@H]1Oc1ccc(OC)cc1 3.98 µM
O=C(NC1CCCCC1)C1CC=CCC1C(=O)OCC(Cl)=C(Cl)Cl (configuration not stated) 7.94 µM
O=C(N/N=C\c1cn(-c2ccccc2)nc1-c1ccccc1)c1ccc(Br)o1 3.98 µM
COc1ccc([N+](=O)[O-])cc1N(CC(O)CN(CC(C)C)CC(C)C)S(=O)(=O)c1ccccc1 (configuration not stated) 1.12 µM
CCOc1ccc(NCc2nnc(SCc3ccccc3Cl)n2-c2ccccc2)cc1 14.1 µM
COc1ccc(NS(=O)(=O)c2ccc(NC(=O)c3cnn4c(C(F)F)cc(-c5ccc(C)cc5)nc34)cc2)cc1 1.26 µM
COc1ccc(/C(C)=N/NC(=O)c2ccc(CSc3cccc4cccnc34)cc2)cc1OC 3.16 µM
COc1ccc(CCN(C)CCC(=O)Nc2c(C)cc(C)cc2C)cc1OC 7.94 µM
COc1ccc(S(=O)(=O)N(CC(=O)N2CCCC2)Cc2ccccc2)cc1 4.47 µM
Cc1noc(C)c1-c1cncnc1NCc1cccnc1 3.16 µM
CC(=O)Nc1c2c3c(cccc3n(C)c1=O)C(=O)c1ccccc1-2 17.8 µM
CCCNC(=O)OC[C@@H]1O[C@H](CCO/N=C(\C)CCN2CCc3nc(-c4ccccc4)c(-c4ccccc4)cc3C2)C=C[C@@H]1Oc1ccc(OC)cc1 3.16 µM
O=c1cc(CSc2nnc(-c3cccnc3)n2-c2ccccc2F)nc2sccn12 2.82 µM
COCCn1c(=O)c(CCc2ccccc2)nc2cnc(Oc3cccc(Cl)c3)nc21 0.794 µM
CCCc1c(-c2ccc(O)cc2)nn(-c2ccc(O)cc2)c1-c1ccc(O)cc1 2.51 µM
Cc1ccc(Nc2nnc(-c3ccc4c(c3)OCO4)o2)c(C)c1 3.16 µM
COc1ccc(-c2cn3c(C)c(C(=O)NCCN4CCOCC4)sc3n2)cc1 12.6 µM
Cc1ccc(C)c(-c2cc(C(=O)Nc3sc(C)c(C)c3C(N)=O)c3ccccc3n2)c1 2.82 µM
COc1ccc(CN2CN(c3ccc(Cl)cc3)C(=O)N(n3cnnc3)C2)cc1 14.1 µM
Cc1noc(C)c1-c1nccc(NCc2cccnc2)n1 3.98 µM
CCCC[C@@H]1C[C@H]1C(NC(=O)c1ccco1)c1ccc(C(=O)OC)cc1 (some centres not stated) 15.8 µM
CSc1nsc(SC)c1NC(=O)OCc1ccccc1 22.4 µM
CCOc1ccc2[nH]c(=O)c(CN(CCc3ccccc3)C(=O)N3CCCC3)cc2c1 3.55 µM
COc1cccc(-c2ccc3ncnc(NCc4cnc(C)cn4)c3c2)c1 7.94 µM

AC50, inactive:
N#CCSc1ncnc2c1cnn2CCO

activity, negative = inhibition, inactive:
CN(C)c1ncc2nc(-c3cccc(C#N)c3)c(=O)n(CCC#N)c2n1 10.2%
C[N+](C)(C)c1ccc([C@H](N)C(=O)O)cc1 1.95% [at 11.4 µM]
CCCCSc1ccc2nc(-c3ccc(C#N)cc3)cn2c1 20.1% [at 2.29 µM]
Cc1ccnc(NCn2nnc3ccccc32)c1 -7.54%
CCOC(=O)c1nnn(-c2nonc2N)c1-c1ccc(C)cc1 -14.1% [at 2.29 µM]
CCOC(=O)Cc1csc(NC(=O)c2ccc(S(=O)(=O)N3CCCCC3)cc2)n1 24.5%
CCN(Cc1cc(Cl)cc(C)c1O)Cc1c(O)ccc2ccccc12 -15.9% [at 11.4 µM]
O=C(N/N=C\c1ccc2c(c1)CCC2)c1ccccc1O -19.2% [at 11.4 µM]
NC(N)=NC(N)=Nc1ccc(S(=O)(=O)O)cc1 -0.586% [at 11.4 µM]
CN(C)c1ncc2nc(-c3cccs3)c(=O)n(CCc3ccccc3)c2n1 -19%
Cc1[nH]n(C(C)(C)C)c(=O)c1Sc1ccccc1 28.8%
Cc1cc([N+](=O)[O-])nn1Cc1ccccc1F -21.8%
NC(N)=Nc1nc(CCN2C(=O)c3ccccc3C2=O)cs1 6.93%
C#C[C@H](N)CCC(=O)O -4.49%
CCc1c(C)sc(NC(=O)OC)c1C(N)=O 19.8%
CC(C)(C)NCC[C@@H](O)c1cc(C(F)(F)F)nc2c(C(F)(F)F)cccc12 -13.6% [at 11.4 µM]
CCOC(=O)N1CCN(C(=O)C(C)SCc2ccccc2)CC1 (configuration not stated) -12.5%
CSc1nnc(-c2sc(-c3ccccc3)nc2C)n1C 10.5%
CN(Cc1cc(Cl)cc(Cl)c1O)Cc1c(O)ccc2ccccc12 -29.5% [at 11.4 µM]
Cc1cccc(C)c1OCC(O)CNC(C)(C)C (configuration not stated) -9.33%
Clc1ccc(Cn2c(-c3cccnc3Cl)nc3ccccc32)c(Cl)c1 -20.9% [at 2.29 µM]
Cn1cccc1C(=O)N1CCC2(CC1)CCN(c1ccncc1)CC2 -27.5%
CC(C)(C)OC(=O)COc1cc(OCC(=O)OC(C)(C)C)c2c(=O)cc(-c3ccccc3)oc2c1 12.7%
CCCCN1CCC(CCC(=O)c2cc(Cl)c(N)cc2OC)CC1 -12.3%
CCOC(=O)CNc1c(-c2ccccc2)nc2ccc(Cl)cn12 21.3%
CCOCC(=O)Nc1cc(-c2cn3cccnc3n2)ccc1C 24.8%
O=C(O)[C@@H]1[C@H](C(=O)O)[C@H]2C(=O)C=C[C@H]1N2Cc1ccccc1 -7.47% [at 11.4 µM]
COc1c(NC(C)=O)c2ccccc2c2ccccc12 -28.7% [at 11.4 µM]
COc1ccc(C(=O)c2ccccc2)cc1Br -25.9%
CCCc1nc2ccccc2c(C(=O)OCC(=O)Nc2cccc(S(=O)(=O)N3CCOCC3)c2)c1CC -27.2% [at 2.29 µM]
Brc1ccc2cccnc2c1 25.9%
O=C1CCCC=C1[C@@H](O)CCOC(c1ccccc1)(c1ccccc1)c1ccccc1 -80.3% [at 11.4 µM]

Reference: PubChem BioAssay AID1851 (National Center for Advancing Translational Sciences (NCATS), 2009)
